Screening data as filed in PubChem.
In the library only some 3.9% were active in any assay of this set; here they are far more common.
HSF1 inhib: HSF1 inhibitors in luciferase reporter cells, primary screen, cell-based, NIH3T3, luminescence; activity change, negative = inhibition, % at 7.5 µM (by protocol); NIH3T3-HGL HSE-luciferase, MG132-induced, luminescence 8 h; stronger effect = lower value; 0.77% of 300,000 active;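 active means more than half of replicate wells show activity change below -50%, luminescence cut by over half; inconclusive means some wells, but at most half, below -50%; inactive means no replicate well below -50%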;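 further: luciferase reports HSF-1 transcriptional activity via heat shock element; 0% = median of DMSO wells and -100% = zero luminescence signal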
Wnt bcat act: Wnt/beta-catenin pathway activators, primary screen, cell-based, plate reader, single point. activation, % at 9.35 µM. Wnt/beta-catenin reporter cell assay, activator. 1.2% of 300,000 active. AID 743398, 2014; in the data active means activation above about 30%, passing the limit was not always enough; inconclusive means no clear call, values can overlap the other calls;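 further: 0% = neutral control wells and 100% = positive control wells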
MITF act: activators of MITF-driven TRPM1 promoter reporter, primary screen, cell-based, SK-MEL-5, luciferase, single point | SK-MEL-5 TRPM1-promoter luciferase, 24 h; % of positive control, neutral wells = 0 | 0.75% of 300,000 active | activation, % at 12.5 µM;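 active means mean activation of at least 80% with every replicate also reaching 80%; inconclusive means mean reaches 80% but some replicate falls short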;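 further: 0% = neutral control wells and 100% = parthenolide positive control wells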
esBAF inh: Bmi1 luciferase reporter increase in mESCs, primary screen, esBAF inhibitor project, mouse ES cells, Bmi1 luciferase knock-in, single point | 24 h; 100% = twice the neutral-well signal | 2% of 350,000 active | reporter increase, % at 12.5 µM; in the data active means activation above about 40%; inconclusive means no clear call, values can overlap the other calls;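 further: 0% = median of the plate's neutral control wells and 100% = double that signal; a rise in the Bmi1 reporter signal indicates esBAF inhibition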
HSF1 activator: HSF-1 activators, primary screen, NIH3T3-HGL cells, MG132 stress, luminescence, single point | 1.7% of 300,000 active | NIH3T3-HGL HSF-1 luciferase reporter, 8 h; 100% = twice DMSO control signal | activation, % at 9 µM;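 active means mean replicate activation of at least 50% with a set share of replicates each reaching 50%; inconclusive means only one of those two conditions met; inactive means mean below 50% and too few replicates reaching it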;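 further: 0% = median of the neutral control wells and 100% = twice that signal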
An asterisk follows results filed as active; ? = inconclusive; / = no result shown.

SMILES	HSF1 inhib	Wnt bcat act	MITF act	esBAF inh	HSF1 activator
O=C(C[C@H]1C[C@H]2c3cc(NC(=O)CC4CC4)ccc3O[C@H]2[C@@H](CO)O1)NCCN1CCCCC1	/	/	/	2	/
COCC(=O)N(C)C[C@H]1[C@H](c2ccccc2)[C@H](CO)N1C(=O)Cc1cccnc1	/	/	/	3	/
O=C(c1cccc(F)c1)N1C[C@@H]2[C@H](c3ccccc31)[C@H](CO)N2C(=O)C1CC1	/	/	/	-4	/
COc1ccc(NC(=O)N2C[C@@H]3[C@H](c4ccccc42)[C@@H](CO)N3C(=O)C2CCCC2)cc1	/	/	/	6	/
C[C@@H]1CCCCO[C@@H](CN(C)Cc2ccc3c(c2)OCO3)[C@@H](C)CN([C@@H](C)CO)C(=O)c2cc(NC(=O)NC3CCCCC3)ccc2O1	/	/	/	8	/
C[C@@H]1CN([C@@H](C)CO)C(=O)c2cc(NS(C)(=O)=O)ccc2O[C@@H](C)CCCCO[C@@H]1CN(C)S(=O)(=O)c1cccs1	/	/	/	2	/
O=C(NC1CCCC1)C(c1ccncc1)N(C(=O)c1csnn1)c1ccc(F)cc1 (stereo unspecified)	6	0	8	2	-10
Nc1cc(N)nc(SCC(=O)Nc2ccc(Br)cc2Cl)n1	44	4	46	39	62*
CCOC(=O)Nc1ccc(Oc2ccccc2)cc1	19	55*	90*	54*	35
CC(=O)c1cccc(OCc2cc(C(=O)N3CC4C[C@@H]5CC3C[C@H](C4)C5)no2)c1	2	-1	-4	-7	22
CCOc1ccc(Cc2c(Cl)nc(SC)nc2N(C)C)cc1	-8	-6	-14	/	5
O=C(NCc1ccccc1)C1CCCC1	-62*	/	/	/	-72
CCOc1ccc(NC(=O)c2cc3ccccc3cc2O)cc1	-1	12	71	44	12
O=C(NN=C1CCCCCCCCCCC1)c1ccccc1F	-55*	0	-4	/	-60
CC(C)OC(=O)c1c(NC(=O)Cn2cnc([N+](=O)[O-])n2)sc2c1CCCC2	12	-1	-2	4	58*
Nc1cccc(-c2nc3ccccc3s2)c1	11	26	2	-15	28
CCOc1ncccc1C(=O)NCCc1c[nH]c2ccccc12	51	-3	2	-2	89*
Cc1cc(C)nc(Nc2n[nH]c(C)n2)n1	0	0	1	/	17
CO[C@@H]1CN(C)C(=O)c2cc(NC(C)=O)ccc2OC[C@@H](C)N(Cc2ccccn2)C[C@@H]1C	/	/	/	-1	/
Cc1noc(C)c1NC(=O)N(C)C[C@H]1Oc2ccc(NC(=O)Nc3ccc(C(F)(F)F)cc3)cc2CC(=O)N([C@@H](C)CO)C[C@H]1C	/	/	/	-2	/
C[C@H](CO)N1C[C@H](C)[C@H](CN(C)C(=O)CCC(F)(F)F)OCCCC[C@H](C)Oc2ccc(NC(=O)Cc3ccccc3)cc2C1=O	/	/	/	3	/
C[C@@H]1CCCCO[C@@H](CN(C)S(=O)(=O)c2cn(C)cn2)[C@@H](C)CN([C@H](C)CO)C(=O)c2cc(NS(=O)(=O)c3cccs3)ccc2O1	/	/	/	1	/
CNC(=S)N(CCc1c(C)[nH]c2ccc(F)cc12)Cc1cccnc1	-86*	1	/	8	-89
O=C(COc1ccc(Cl)cc1)N1CCCC1	-71*	1	-5	1	-73
CCCc1cc(C(=O)N/N=C/c2cccn2C)cs1	19	16	71	54*	3
SMILES	HSF1 inhib	Wnt bcat act	MITF act	esBAF inh	HSF1 activator
COc1cc(C2NC(=O)NC(C)=C2C(=O)OC2CCCCC2)cc(Cl)c1O (stereo unspecified)	38	1	4	-2	62*
CCS(=O)(=O)c1ccc(N=Nc2ccc(O)c3ncccc23)c(OC)c1	-60*	-1	-65	/	-57
CCc1cc2c(=O)n(-c3ccccc3)cnc2s1	6	12	/	21	12
COCC(C)n1c(C)cc(C(=O)COC(=O)c2n[nH]c3ccccc23)c1C (stereo unspecified)	-53*	/	8	/	-59
CCNC(=O)Nc1ccc2c(c1)C(=O)N(C)[C@H]1CC[C@H](CC(=O)NCc3ccc(F)cc3)O[C@H]1CO2	/	/	/	0	/
Clc1cccc(/C=N\Nc2nccs2)c1	103	14	44	32	143*
O=C(/C=C/c1ccccc1)Nc1cccc(C(=O)O)c1	-78*	-4	-98	/	-83
CCN(CCCNC(=O)CCc1nc(-c2ccc(OC)cc2)no1)c1cccc(C)c1	39	/	-3	/	62*
